# Measurements from PubChem BioAssay (Tox21).
# Values without a mark were called inactive. Records with an inconclusive call do not appear. A call without a number means that no potency is given here. The source made the active and inactive calls. Unless noted, calls come from the whole dose curve; as a rule, active = well fitted curve in the direction sought with a large enough effect in the repeat runs; inconclusive = weak or mixed curves; inactive = no such curve, though single readings can be large; an effect the other way counts as inactive or inconclusive.
# Columns and labels:
# [1] = A CellTox Green Cytotoxicity Assay to monitor cytotoxicity in HEK293 cells - 32 hour (AID 1224881); note: nearly all actives have a fitted effect of over 40% in size
# How it was run: (§1)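 Fluorescence intensity, read at 0, 8, 16, 24, 32 and 40 h of compound treatment, reflected dye binding to DNA of dead HEK293 cells; compounds (23 nL, DMSO) were added 5 h after plating cells with reagent.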
# [2] = A CellTox Green Cytotoxicity Assay to monitor cytotoxicity in HepG2 cells - 0 hour (AID 1224882); note: nearly all actives have a fitted effect of over 35% in size
# How it was run: (§2)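 Using 1536-well format, dye-containing HepG2 suspension was seeded, allowed 5 h at 37 C/5% CO2, dosed by pintool with compounds, positive and negative controls, and imaged for fluorescence across 40 h.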
# [3] = A CellTox Green Cytotoxicity Assay to monitor cytotoxicity in HepG2 cells - 32 hour (AID 1224883); note: nearly all actives have a fitted effect of over 50% in size
# How it was run: as §2
# [4] = A CellTox Green Cytotoxicity Assay to monitor cytotoxicity in HEK293 cells - 8 hour (AID 1224884); note: nearly all actives have a fitted effect of over 35% in size
# How it was run: as §1
# [5] = qHTS RealTime-Glo MT Cell Viability Assay in HepG2 cells - 16 hour (AID 1224885); note: nearly all actives have a fitted effect of over 50% in size
# How it was run: (§3)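 HepG2 cells were seeded at 600 cells/well together with NanoLuc luciferase and a cell-permeant prosubstrate, preincubated 5 h at 37 C/5% CO2, then pin-dosed with compounds in DMSO. Nonlytic luminescence from viable cells was read at each time point.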
# [6] = qHTS RealTime-Glo MT Cell Viability Assay in HEK293 cells - 24 hour (AID 1224886); note: top concentration of the series differs between compounds; nearly all actives have a fitted effect of over 50% in size
# How it was run: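 HEK293 cells were seeded at 600 cells/well together with NanoLuc luciferase and cell-permeant prosubstrate, preincubated 5 h at 37 C/5% CO2, then given compound in DMSO by pintool. Luminescence from viable-cell prosubstrate reduction was read repeatedly over 40 h.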
# [7] = qHTS RealTime-Glo MT Cell Viability Assay in HEK293 cells - 8 hour (AID 1224887); note: top concentration of the series differs between compounds; nearly all actives have a fitted effect of over 50% in size
# How it was run: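 Viable HEK293 cells reduce a cell-permeant prosubstrate; the product diffuses out and is consumed by NanoLuc in the medium to give light. Compounds went in after a 5 h incubation and plates were read over the treatment course.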
# [8] = A CellTox Green Cytotoxicity Assay to monitor cytotoxicity in HEK293 cells - 16 hour (AID 1224888); note: nearly all actives have a fitted effect of over 35% in size
# How it was run: as §1
# [9] = qHTS RealTime-Glo MT Cell Viability Assay in HepG2 cells - 0 hour (AID 1224889); note: nearly all actives have a fitted effect of over 50% in size
# How it was run: as §3
# [10] = A CellTox Green Cytotoxicity Assay to monitor cytotoxicity in HepG2 cells - 8 hour (AID 1224890); note: nearly all actives have a fitted effect of over 45% in size
# How it was run: as §2
# [11] = qHTS assay to identify small molecule antagonists of the estrogen receptor alpha (ER-alpha) signaling pathway using the BG1 cell line in the presence of 0.1 nM 17-beta-estradiol - cell viability counter screen (AID 1259241); note: nearly all actives have a fitted effect of over 40% in size
# How it was run: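 Cytotoxicity counter-screen: live-cell protease activity measured by fluorescence (30 min reagent step) in the same wells. Cells were VM7Luc4E2 with endogenous ER-alpha and ERE-driven luciferase, treated 22 hr at 37C alongside 0.1 nM 17beta-estradiol final.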
# [12] = qHTS assay to identify small molecule antagonists of the androgen receptor (AR) signaling pathway using the MDA cell line in the presence of 0.5 nM R1881 - cell viability counter screen (AID 1259242); note: nearly all actives have a fitted effect of over 45% in size
# How it was run: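 Viability of MDA-kb2 cells was multiplexed with the luciferase AR readout; after 16 hr with compounds and R1881 at 0.5 nM final, CellTiter-Fluor fluorescence was recorded.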
# [13] = biological target: Androgen receptor (Homo sapiens) (UniProt P10275); experiment: qHTS assay to identify small molecule antagonists of the androgen receptor (AR) signaling pathway using the MDA cell line in the presence of 0.5 nM R1881 (AID 1259243); note: nearly all actives have a fitted effect of over 50% in size
# How it was run: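 Reporter cells cultured without CO2 receive test chemicals, then 0.5 nM R1881 final; after 16 hr at 37C, ONE-Glo is added and light output recorded.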
# [14] = qHTS assay to identify small molecule HDAC inhibitors (AID 1259364);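 note: wild-type HCT-116 cells with endogenous class I/II HDAC activity; top concentration of the series differs between compounds; nearly all actives have a fitted effect of over 45% in size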
# How it was run: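 Read-out: luminescence of HDAC-Glo I/II reagent, 30 min RT, reflecting class I/II deacetylase activity in whole HCT-116 cells pre-exposed 2 h to DMSO-dissolved compounds.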
# [15] = qHTS assay to identify small molecule HDAC inhibitors - cell viability counter screen (AID 1259365)
# How it was run: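 CellTiter-Glo luminescence (30 min, room temperature) reported viability after a 2 h compound exposure at 37 C. Cells: wild-type HCT-116, 1,500 per well, seeded the night before.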
# [16] = qHTS assay to identify small molecule agonists of the sonic hedgehog signaling (Shh) pathway - cell viability counter screen (AID 1259366); note: nearly all actives have a fitted effect of over 50% in size; note: potency is the fitted concentration of half-maximal effect
# How it was run: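 Cytotoxicity counter screen: CellTiter-Fluor reagent added after 23 h compound exposure, then 1 h at 37C and fluorescence read. Cells were 3T3 Gli1-Luc, seeded 2,000 per well and dosed 4 h post-plating.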
# [17] = qHTS assay to identify small molecule antagonists of the sonic hedgehog signaling (Shh) pathway - cell viability counter screen (AID 1259367); note: nearly all actives have a fitted effect of over 55% in size; note: potency is the fitted concentration of half-maximal effect
# How it was run: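 NIH/3T3-derived Gli1-Luc reporter cells, 2,000/well, plated 4 hr before compound addition, then stimulated with conditioned medium for 24 hr at 37C. Viability measured in the same wells by CellTiter-Fluor fluorescence, reagent added at 23 hr for 1 hr.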
# [18] = qHTS assay to identify small molecule agonists of the sonic hedgehog signaling (Shh) pathway (AID 1259368; calls by dose curve;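 note: NIH/3T3-derived 3T3Gli1-Luc cells carrying a stable Gli1-driven firefly luciferase reporter; series mostly up to about 92 µM; nearly all actives have a fitted effect of over 15% in size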)
# How it was run: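 A Gli1 transcriptional response element controlled firefly luciferase in 3T3Gli1-Luc cells. Compounds and a positive control were added 4 hr after plating, and cells were incubated a further 24 hr at 37 C before luminescence detection.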
# [19] = biological target: Estrogen receptor (Homo sapiens) (UniProt P03372); experiment: qHTS assay to identify small molecule antagonists of the estrogen receptor alpha (ER-alpha) signaling pathway using the BG1 cell line in the presence of 0.1 nM 17-beta-estradiol (AID 1259244); note: nearly all actives have a fitted effect of over 50% in size
# How it was run: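 Estradiol at 0.1 nM (final) stimulates the endogenous ER-alpha of VM7Luc4E2 cells carrying an ERE-driven luciferase; compounds are co-incubated 22 h at 37C and luciferase output quantified by luminescence.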
# [20] = qHTS assay to identify small molecule phospholipidosis (PLD) inducers (AID 1259344; active = well fitted curve in the direction sought with a large enough effect; an effect the other way counts as inactive or inconclusive)
# How it was run: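 HepG2 cells, 900/well, treated with compound plus LipidTOX Red for 24 h at 37 C; amiodarone positive and DMSO negative controls. Fixed with paraformaldehyde/Hoechst, then high-content imaging scored LipidTOX pit count and integrated intensity per well and per cell.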
# Androgen receptor (Homo sapiens), sequence (P10275 whole entry, looked up): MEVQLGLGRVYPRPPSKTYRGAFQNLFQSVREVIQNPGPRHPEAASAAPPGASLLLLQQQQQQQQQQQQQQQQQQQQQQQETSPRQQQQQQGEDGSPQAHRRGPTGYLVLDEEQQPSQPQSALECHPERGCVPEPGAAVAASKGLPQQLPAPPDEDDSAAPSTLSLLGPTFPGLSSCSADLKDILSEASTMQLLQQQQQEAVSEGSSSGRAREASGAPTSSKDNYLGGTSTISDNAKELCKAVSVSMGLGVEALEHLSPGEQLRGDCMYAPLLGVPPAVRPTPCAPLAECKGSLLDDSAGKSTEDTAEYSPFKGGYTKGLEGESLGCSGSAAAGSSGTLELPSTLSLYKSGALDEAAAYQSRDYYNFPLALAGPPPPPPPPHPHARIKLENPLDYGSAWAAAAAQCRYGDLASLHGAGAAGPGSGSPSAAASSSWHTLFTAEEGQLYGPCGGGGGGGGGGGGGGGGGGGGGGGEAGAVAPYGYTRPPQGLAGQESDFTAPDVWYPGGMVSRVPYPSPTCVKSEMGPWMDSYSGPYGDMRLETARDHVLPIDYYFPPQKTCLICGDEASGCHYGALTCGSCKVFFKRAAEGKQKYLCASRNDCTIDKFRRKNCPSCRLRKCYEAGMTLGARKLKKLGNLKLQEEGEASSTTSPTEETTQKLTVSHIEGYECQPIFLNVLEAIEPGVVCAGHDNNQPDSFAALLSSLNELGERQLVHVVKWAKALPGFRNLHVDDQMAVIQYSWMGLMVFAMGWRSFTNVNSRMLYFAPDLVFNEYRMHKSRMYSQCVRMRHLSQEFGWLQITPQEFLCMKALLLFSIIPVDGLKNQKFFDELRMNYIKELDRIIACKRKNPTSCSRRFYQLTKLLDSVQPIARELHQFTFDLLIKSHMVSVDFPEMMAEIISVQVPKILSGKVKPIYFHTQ
# Estrogen receptor (Homo sapiens), sequence (P03372 whole entry, looked up): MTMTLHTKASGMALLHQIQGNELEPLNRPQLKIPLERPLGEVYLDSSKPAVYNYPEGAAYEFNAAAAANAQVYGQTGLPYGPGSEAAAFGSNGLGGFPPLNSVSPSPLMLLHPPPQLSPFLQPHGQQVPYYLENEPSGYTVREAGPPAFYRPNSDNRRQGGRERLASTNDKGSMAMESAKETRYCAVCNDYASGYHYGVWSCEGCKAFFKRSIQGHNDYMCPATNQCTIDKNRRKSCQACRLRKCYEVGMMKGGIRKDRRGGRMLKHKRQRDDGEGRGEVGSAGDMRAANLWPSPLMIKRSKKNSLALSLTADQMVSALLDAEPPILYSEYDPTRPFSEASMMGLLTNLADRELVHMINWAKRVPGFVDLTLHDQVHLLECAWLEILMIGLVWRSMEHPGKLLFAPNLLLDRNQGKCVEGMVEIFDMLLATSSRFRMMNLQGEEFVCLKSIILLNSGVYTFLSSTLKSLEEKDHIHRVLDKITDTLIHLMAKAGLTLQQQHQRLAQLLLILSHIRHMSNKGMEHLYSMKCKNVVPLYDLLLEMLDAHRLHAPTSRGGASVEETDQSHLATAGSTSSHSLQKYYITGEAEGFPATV
Compound,Potency [1],Potency [2],Potency [3],Potency [4],Potency [5],Potency [6],Potency [7],Potency [8],Potency [9],Potency [10],Potency [11],Potency [12],Potency [13],Potency [14],outcome [15],Potency [16],Potency [17],outcome [18],Potency [19],Potency [20]
COc1ccc(C(C)=O)cc1,inactive,inactive,inactive,inactive,inactive,inactive,inactive,inactive,inactive,inactive,inactive,inactive,inactive,inactive,inactive,inactive,inactive,inactive,,
CCc1nn(C2CCCCC2)c2cc(C3(C#N)CCC(C(=O)O)CC3)ccc12 (configuration not stated),inactive,inactive,inactive,inactive,inactive,inactive,inactive,inactive,inactive,inactive,inactive,inactive,,inactive,inactive,30.6 µM (active),27.3 µM (active),inactive,inactive,
CCN(CC)CCNC(C(=O)OCCC(C)C)c1ccccc1 (configuration not stated),inactive,inactive,inactive,inactive,inactive,inactive,inactive,inactive,inactive,inactive,inactive,inactive,,inactive,inactive,inactive,inactive,inactive,inactive,inactive
OCC1CC2CC1C1CCC(CO)C21 (configuration not stated),inactive,inactive,inactive,inactive,inactive,inactive,inactive,inactive,inactive,inactive,inactive,inactive,,inactive,inactive,inactive,inactive,inactive,inactive,
CC(CN)CCCN (configuration not stated),inactive,inactive,inactive,inactive,inactive,inactive,inactive,inactive,inactive,inactive,inactive,inactive,,inactive,,inactive,inactive,inactive,inactive,
CC(=O)O[C@H]1C[C@@H]2CC[C@@H]3[C@H](CC[C@@]4(C)[C@H]3C[C@H]([N+]3(C)CCCCC3)[C@@H]4OC(C)=O)[C@@]2(C)C[C@@H]1N1CCCCC1,inactive,inactive,inactive,inactive,inactive,inactive,inactive,inactive,inactive,inactive,inactive,inactive,,inactive,inactive,inactive,inactive,inactive,,inactive
CCCCCC(CO)CCC (configuration not stated),inactive,inactive,inactive,inactive,inactive,inactive,inactive,inactive,inactive,inactive,inactive,inactive,,inactive,inactive,inactive,inactive,inactive,,
Nc1nc(N)c(-c2ccccc2)s1,inactive,inactive,inactive,inactive,inactive,inactive,inactive,inactive,inactive,inactive,inactive,inactive,,inactive,inactive,inactive,inactive,inactive,,inactive
C=C(C)C(=O)OC(C)C,inactive,inactive,inactive,inactive,inactive,inactive,inactive,inactive,inactive,inactive,inactive,inactive,inactive,inactive,inactive,inactive,inactive,inactive,inactive,
O=S(=O)(O)c1ccc(O)c2ncccc12,inactive,inactive,inactive,inactive,inactive,inactive,inactive,inactive,inactive,inactive,inactive,inactive,,inactive,,inactive,inactive,inactive,inactive,
N#CCc1cccc(C(F)(F)F)c1,inactive,inactive,inactive,inactive,inactive,inactive,inactive,inactive,inactive,inactive,inactive,inactive,,inactive,,,inactive,inactive,inactive,
C[Si](C)O[Si](C)(C)O[Si](C)(C)O[Si](C)C,inactive,inactive,inactive,inactive,inactive,inactive,inactive,inactive,inactive,inactive,inactive,inactive,,inactive,,inactive,inactive,inactive,inactive,
O=C(Cl)c1ccc([N+](=O)[O-])cc1,inactive,inactive,inactive,inactive,inactive,inactive,inactive,inactive,inactive,inactive,inactive,inactive,inactive,inactive,inactive,inactive,inactive,inactive,inactive,
CCCCCCCCCCCCCCC1CO1 (configuration not stated),inactive,inactive,inactive,inactive,inactive,inactive,inactive,inactive,inactive,inactive,inactive,inactive,,inactive,inactive,inactive,inactive,inactive,inactive,
CC1=CC(=O)/C(=C(/C)O)C(=O)O1,inactive,inactive,inactive,inactive,inactive,inactive,inactive,inactive,inactive,inactive,inactive,inactive,,inactive,inactive,inactive,inactive,inactive,inactive,
